The source made the active and inactive calls. How the calls were made is not given here.
Target: Polyamine deacetylase HDAC10 (Homo sapiens) (UniProt Q969S8)
Assay: inhibitors of recombinant human HDAC10 – biochemical, selectivity assay for E-cadherin restoration project, profiling panel (AID 651910)

Polyamine deacetylase HDAC10 (Homo sapiens), sequence (Q969S8 whole entry, looked up): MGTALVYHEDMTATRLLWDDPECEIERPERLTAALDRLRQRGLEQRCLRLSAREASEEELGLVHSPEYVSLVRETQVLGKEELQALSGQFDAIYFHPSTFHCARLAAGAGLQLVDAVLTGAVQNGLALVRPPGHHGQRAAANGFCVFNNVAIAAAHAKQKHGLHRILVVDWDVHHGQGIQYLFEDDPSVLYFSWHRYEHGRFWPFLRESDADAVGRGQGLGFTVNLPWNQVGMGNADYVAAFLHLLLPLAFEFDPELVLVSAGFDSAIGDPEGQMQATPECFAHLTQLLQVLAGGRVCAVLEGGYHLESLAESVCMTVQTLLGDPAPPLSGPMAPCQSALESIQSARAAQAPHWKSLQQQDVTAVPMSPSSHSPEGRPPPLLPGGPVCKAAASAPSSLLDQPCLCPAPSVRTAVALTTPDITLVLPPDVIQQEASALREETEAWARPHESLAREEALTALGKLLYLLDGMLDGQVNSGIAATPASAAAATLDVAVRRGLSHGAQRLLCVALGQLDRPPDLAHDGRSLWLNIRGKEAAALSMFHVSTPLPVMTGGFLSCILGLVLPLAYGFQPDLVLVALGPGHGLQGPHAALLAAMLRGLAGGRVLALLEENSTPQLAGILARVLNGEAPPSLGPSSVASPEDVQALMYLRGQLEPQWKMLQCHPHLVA

`O=C(NCCCNC(=O)c1ccc[nH]c1=O)c1cc(-c2ccccc2)on1` was tested, and the outcome was “inactive”.
